Among the test systems are HCT-15 colon; HT29 colon; SNB-75 CNS; SNB-19 CNS; U251 CNS; PC-3 prostate; SK-MEL-5 melanoma; UACC-62 melanoma; LOX IMVI melanoma; SK-MEL-28 melanoma; SK-MEL-2 melanoma; EKVX NSCLC; SN12C renal; UO-31 renal; TK-10 renal; ACHN renal; CAKI-1 renal; A498 renal; CCRF-CEM leukemia; MOLT-4 leukemia.
Assay in all cases: NCI-60 one-dose screen, 48 h (100 = growth as untreated, 0 = no growth, -100 = all killed)
What all share (details): 10 µM unless noted

Each structure is given as a SMILES string. About 83,000 compounds went through this panel and 20% of them were active in at least one assay; those are over-represented in the sample as a whole.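 Interpretation: 100, growth as untreated; towards 0, rising growth inhibition; 0, no net growth; 0 to -100, cell death. Compounds scoring below 10 were considered active.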 A number with no mark means an inactive call. The source made the active and inactive calls.

On to `Oc1cccc(CCc2ccc(Oc3cc(CCc4cccc(O)c4)cc(O)c3O)cc2)c1`, for which the growth is 39.1% in the assay with HCT-15 colon; 99.2% with HT29 colon; 72.8% with SNB-75 CNS; 89% in the assay on SNB-19 CNS; 74.5% with U251 CNS; 63.5% in the assay on PC-3 prostate. The growth in the assay with SK-MEL-5 melanoma was 70.2%; in the assay with UACC-62 melanoma, 73.3%; in the assay on LOX IMVI melanoma it was 62.7%; with SK-MEL-28 melanoma, 88.6%; in the assay on SK-MEL-2 melanoma, 84.1%; in the assay on EKVX NSCLC it was 85.1%. The growth was 67.9% in the assay on SN12C renal; 36.4% in the assay with UO-31 renal; 111% with TK-10 renal; 77.1% in the assay on ACHN renal; 52.7% with CAKI-1 renal; 95.2% with A498 renal. For the same compound, the growth with CCRF-CEM leukemia was 24.1%; with MOLT-4 leukemia it was 18%.

On to `CCOC(=O)c1cc(C(=O)c2ccc(Br)cc2)n2ccc(/C=C/c3cc[n+](CC(=O)c4ccc(OC)cc4)cc3)cc12`, for which the growth was 70.7% in the assay on HCT-15 colon; 34.3% with HT29 colon; 93.7% with SNB-75 CNS; 89.1% in the assay on SNB-19 CNS; 101% in the assay with U251 CNS; 83.8% in the assay on PC-3 prostate. The growth with SK-MEL-5 melanoma was 95.3%; in the assay with UACC-62 melanoma it was 92.7%; in the assay with LOX IMVI melanoma it was 81%; with SK-MEL-28 melanoma, 106%; in the assay on SK-MEL-2 melanoma, 105%; in the assay on EKVX NSCLC it was 95.3%. The growth in the assay with SN12C renal was 78%; in the assay on UO-31 renal, 77.6%; with TK-10 renal it was 116%; in the assay on ACHN renal it was 93.6%; with CAKI-1 renal, 93.2%; in the assay on A498 renal it was 92%. Besides, the growth is -23.7% (active) in the assay with CCRF-CEM leukemia and 68.3% in the assay on MOLT-4 leukemia.

In the case of `COc1cc2c(c(OC)c1OC)-c1ccc(NNC(=S)N(Cc3cccc(C[N+](Cc4cccc(CNC56CC7CC(CC(C7)C5)C6)c4)(Cc4cccc(CNC56CC7CC(CC(C7)C5)C6)c4)Cc4cccc(CN(C(=S)NNc5ccc6c(cc5=O)[C@@H](NC(C)=O)CCc5cc(OC)c(OC)c(OC)c5-6)C56CC7CC(CC(C7)C5)C6)c4)c3)C34CC5CC(CC(C5)C3)C4)c(=O)cc1[C@@H](NC(C)=O)CC2` (stereo not given in full), the growth with HCT-15 colon was 9.96% (active); in the assay on HT29 colon, -5.79% (active); with SNB-75 CNS, 31.7%; in the assay with SNB-19 CNS, 16%; with U251 CNS, 5.78% (active); with PC-3 prostate, 12.2%. Moreover, the growth with SK-MEL-5 melanoma was -94.2% (active); with UACC-62 melanoma, 15.5%; with LOX IMVI melanoma, -20.1% (active); with SK-MEL-28 melanoma, 33.3%; in the assay with SK-MEL-2 melanoma it was -20.3% (active); in the assay with EKVX NSCLC, 44.7%. Also, the growth in the assay on SN12C renal was 12.2%; with UO-31 renal, 39.7%; in the assay on TK-10 renal, 48.7%; in the assay with ACHN renal, 44.4%; in the assay with CAKI-1 renal, 29%; in the assay on A498 renal, -5.83% (active). Further, the growth in the assay with CCRF-CEM leukemia was -6.54% (active); with MOLT-4 leukemia, -17% (active).

For `N#CC1C(C#N)C2c3ccccc3C=CN2C1C(=O)c1ccc(Br)cc1` (stereo not given), the growth in the assay with HCT-15 colon is 95.9%; with HT29 colon it was 86.8%; with SNB-75 CNS, 90.5%; in the assay on SNB-19 CNS it was 91.2%; in the assay on U251 CNS it was 100%; in the assay with PC-3 prostate it was 94%. Further, the growth with SK-MEL-5 melanoma was 90.8%; with UACC-62 melanoma it was 98.4%; in the assay with LOX IMVI melanoma it was 92.2%; in the assay with SK-MEL-28 melanoma, 102%; in the assay with SK-MEL-2 melanoma, 98.3%; in the assay on EKVX NSCLC, 93%. For the same compound, the growth with SN12C renal is 88.6%; in the assay with UO-31 renal it was 99.2%; in the assay on TK-10 renal, 111%; with ACHN renal, 90.3%; in the assay with CAKI-1 renal, 89.8%; in the assay on A498 renal, 101%. For the same compound, the growth with CCRF-CEM leukemia is 99.2%; with MOLT-4 leukemia it was 102%.

`CCOC(=O)c1cc(C(=O)c2ccc(OC)c(OC)c2)n2c1ccc1ccccc12`: the growth in the assay on HCT-15 colon is 84.5%; in the assay with HT29 colon, 103%; in the assay on SNB-75 CNS, 48.5%; in the assay with SNB-19 CNS, 94%; in the assay on U251 CNS, 96.2%; in the assay on PC-3 prostate it was 81.7%. Moreover, the growth in the assay with SK-MEL-5 melanoma was 89.8%; with UACC-62 melanoma it was 74.3%; with LOX IMVI melanoma, 85.1%; in the assay with SK-MEL-28 melanoma, 106%; with SK-MEL-2 melanoma it was 104%; in the assay on EKVX NSCLC it was 76.1%. The growth with SN12C renal is 83.7%; with UO-31 renal, 58.4%; with TK-10 renal, 154%; in the assay on ACHN renal, 91%; with CAKI-1 renal, 64.6%; with A498 renal it was 97.1%. Moreover, the growth with CCRF-CEM leukemia is 94%; in the assay with MOLT-4 leukemia, 89.6%.

Take `CC(C)N1C(=O)/C(=C2\SC(=S)N(C(C)C)C2=O)SC1=S`: the growth was 98.5% in the assay on HCT-15 colon; 96.8% with HT29 colon; 62.3% in the assay on SNB-75 CNS; 92.6% with SNB-19 CNS; 90.8% in the assay on U251 CNS; 89.3% in the assay on PC-3 prostate. For the same compound, the growth in the assay on SK-MEL-5 melanoma was 97.9%; in the assay with UACC-62 melanoma it was 91.7%; in the assay with LOX IMVI melanoma, 90%; in the assay on SK-MEL-28 melanoma it was 97.8%; in the assay with SK-MEL-2 melanoma it was 96.8%; in the assay on EKVX NSCLC, 82.9%. Besides, the growth in the assay on SN12C renal is 93.1%; with UO-31 renal, 78.6%; with TK-10 renal, 88.2%; in the assay on ACHN renal, 100%; with CAKI-1 renal it was 93.7%; in the assay on A498 renal it was 84.2%. The growth with CCRF-CEM leukemia is 87.8%; with MOLT-4 leukemia it was 101%.

Values taken from PubChem BioAssay (NCI).
